Screening data as filed in PubChem BioAssay.
In the library only some 12% were active in any assay of this set; here they are far more common.
Pf growth 48h – inhibits P. falciparum growth in the first generation, 48 h; P. falciparum luciferase growth in erythrocytes, 48 h; 310,000 compounds, 5.9% hits; Potency, µM (top dose mostly 28.7 µM), without a hit: at the highest dose activity change, negative = inhibition, most hits filed as inhibitors; also: % is scaled to controls: 0 for no effect and ±100 for the full control effect
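A one-generation exposure of luciferase-tagged malaria parasites in RPMI 1640/Albumax erythrocyte culture, 37 C and 5% CO2. Inhibition is inferred from decreased luminescence after adding detection reagent.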
SARS PLpro yeast – blocks SARS-CoV papain-like protease in a yeast assay; S. cerevisiae expressing SARS-CoV PLpro, growth rescue; Potency, µM (doses to about 32.9 µM), without a hit: at the highest dose activity, positive = growth rescue, hits mostly activators; 330,000 compounds, 0.19% hits; calls by dose curve; also: 0% is about no effect; nearly all actives have a fitted effect of over 55% in size
Pf growth 96h – P. falciparum growth inhibition at 96 hour, primary screen for plastid delayed-death inhibitors. P. falciparum luciferase reporter growth, 96 h. Potency, µM (titrated, usually from 28.7 µM), without a hit: at the highest dose activity change, negative = inhibition, actives largely listed as inhibitors. 320,000 compounds, 6.9% hits. AID 504834; also: % is scaled to controls: 0 for no effect and ±100 for the full control effect
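Plates of compound plus infected erythrocytes (2% hematocrit, 0.05% parasitemia final) incubate 96 hours, 37 C, 5% CO2. Detection reagent added; reduced luminescence from the parasites' luciferase reporter flags inhibition.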
Sm TGR block – S. mansoni TGR enzyme inhibition | purified TGR, DTNB reduction, TNB absorbance 405 nm | AID 485364 | Potency, µM (top dose mostly 114 µM), for the others: top-dose activity change, negative = inhibition, usual class: inhibitors | 360,000 compounds, 3% hits; also: % is scaled to controls: 0 for no effect and ±100 for the full control effect; nearly all actives have a fitted effect of over 60% in size
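Kinetic colorimetric format: TGR-catalysed, NADPH-driven DTNB reduction monitored via TNB absorbance. Enzyme dispensed at 20 nM; compound exposure 15 min at room temperature before reaction start.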
Numbers without * were called inactive; ? = inconclusive; nt = no result given. Unless noted, calls follow the shape of the dose curve; as a rule, active = well fitted curve in the direction sought with a large enough effect; inconclusive = small, poorly fitted or top-dose-only effect, or another doubt; inactive = no such curve, though single readings can be large; an effect the other way counts as inactive or inconclusive. Potency is read from the fitted curve at half-maximal effect.

SMILES | Pf growth 48h | SARS PLpro yeast | Pf growth 96h | Sm TGR block
Cc1ccc(C2=NN(C(=O)CCl)C(c3ccco3)C2)o1 (stereo unspecified) | 10.4µM* | 3.2% | 6.57µM* | 7.08µM*
C[C@H](OC(=O)N1CCN(C(c2ccccc2)c2ccccc2)CC1)[C@@H]1O[C@@]2(C)CCC[C@H]1O2 | 6.57µM* | -0.6% | 4.65µM* | -1.6%
COCCNC(=O)c1cccc(OC2CCN(Cc3ccccc3C)CC2)c1 | -4.1% | 1.6% | 1.47µM* | 16.6%
Cc1ccc(NC(=O)c2cccc(NC(=O)N3CCSc4ncccc43)c2)cc1F | nt | nt | nt | -1.4%
CCN(CC)C(=O)COc1coc(CN2CCN(c3ccccc3)CC2)cc1=O | -4.5% | 0.8% | 10.4µM* | -3.4%
CC#CC[N+](C)(C)CCCCCCCCCCCC | 2.94µM* | -61.0% | 0.586µM* | 3.8%
CCCc1cc(=O)[nH]c(SCC(=O)NC(=O)OCC)n1 | nt | 8.0% | 23.8% | 1.3%
O=C(NC(=S)Nc1cccc(O)c1)C1CCCCC1 | nt | 5.7% | nt | nt
COc1ccc(-n2nc3c(c2NC(=O)C(C)Oc2ccccc2)CS(=O)(=O)C3)cc1 (stereo unspecified) | 0.2% | 13.1% | 9.28µM* | -0.6%
Cc1nc2ccc(NC(=O)c3cccnc3)cc2s1 | 1.6% | -2.9% | 23.4% | 13.2%
Cc1cc(NC(=O)CN2CCN(c3ccc(O)cc3)CC2)no1 | ? | 0.4% | 9.28µM* | -3.8%
COc1ccccc1NC(=O)CC(=O)CSc1nnc(-c2ccc(C)cc2)n1C | 11.7µM* | 1.5% | 1.5% | 0.0%
CCCCOc1ccccc1C(=O)N(Cc1cccc(F)c1)C1CCS(=O)(=O)C1 (stereo unspecified) | nt | nt | nt | 12.1%
CCCC1=NN(c2ccc([N+](=O)[O-])cc2)C(=O)/C1=C/N(C)C | 39.8% | -6.3% | 2.8% | -1.6%
Cc1ccc(-n2c(C)nc3c(cnn3-c3ccccc3Cl)c2=O)cc1C | nt | -12.9% | 3.7µM* | -6.3%
COc1ccc(Nc2nc(N3CCOCC3)nc(N3CCOCC3)n2)c(OC)c1 | ? | 5.3% | -16.9% | -0.9%
Cc1ccccc1NC(=O)c1sc2nc3n(c(=O)c2c1C)N=C(c1ccccc1)CS3 | nt | nt | nt | -11.8%
CCOc1ccccc1CNC(=O)CCC(=O)N1CCSc2ccccc21 | nt | nt | nt | -8.1%
CCC(C(=O)Nc1ccc2[nH]ncc2c1)c1ccccc1 (stereo unspecified) | ? | -2.0% | -34.4% | 20.9%
CCOc1ccc(S(=O)(=O)N2CCOCC2)cc1NC(=O)CN1C(=O)NC2(CCCCC2)C1=O | -8.8% | -6.9% | -0.4% | -21.5%
COc1cccc(CNC(=O)c2c(C)oc3ncnc(N4CCOCC4)c23)c1 | nt | nt | nt | 6.4%
Cc1cc(C)n2cc(CSc3nnnn3-c3ccccc3)nc2n1 | -21.6% | -3.5% | 8.28µM* | 2.7%
CC(C)CCN1CC(O)=C(c2nc3ccccc3[nH]2)C1=N | 17.4% | -0.6% | nt | 0.1%
Cc1c(S(=O)(=O)c2ccccn2)c(N)n(Cc2ccccc2)c1C | -16.7% | -0.8% | -14.8% | 2µM*
CCN(CCNCC(O)COc1ccccc1C(C)C)c1cccc(C)c1 (stereo unspecified) | 3.29µM* | -3.6% | 5.22µM* | 8.5%
SMILES | Pf growth 48h | SARS PLpro yeast | Pf growth 96h | Sm TGR block
CCN(Cc1ccncc1)Cc1c(O)ccc2ccccc12 | ? | -1.2% | ? | 0.708µM*
Cc1cc(S(=O)(=O)N2c3ccc(F)cc3CCC2C)ccc1-n1cnnn1 (stereo unspecified) | -29.6% | -2.9% | 29.1% | 3.2%
S=c1[nH]nc(-c2ccc3ccccc3n2)n1-c1ccc(Cl)cc1 | 6.9% | -3.3% | 0.586µM* | 5.5%
CCN(c1ccc(N=Cc2c(O)n(Cc3ccc(OC)cc3)c(=O)c3ccccc23)cc1)C(C)C | ? | -1.0% | 1.47µM* | -6.5%
Fc1ccccc1/C=N/N1CCN(Cc2ccccc2Cl)CC1 | 22.1% | 4.5% | 0.8% | 10.3%
CN1CCN(CC(O)(c2ccc(Cl)cc2)c2ccc(Cl)cc2)CC1 | 9.28µM* | 2.3% | 14.7µM* | 0.1%
COc1cc2cc(C(c3nnnn3C3CCCC3)N3CCc4ccccc43)c(=O)[nH]c2cc1OC (stereo unspecified) | ? | 3.4% | 9.28µM* | ?
CC(C)Sc1nc(SCC(=O)O)c2c3c(sc2n1)COC(C)(C)C3 | ? | 0.3% | ? | -1.2%
C[C@@]12C(=O)Nc3cc(Cl)ccc3C(=O)N1[C@H]1c3cc(Br)ccc3OC[C@@H]1[C@@H]2c1ccccc1 | 9.28µM* | 1.1% | 9.28µM* | -1.4%
COc1ccc2cc(CCNC(=O)c3ccc4c(c3)OCO4)c(=O)[nH]c2c1 | ? | 0.9% | 10.4µM* | -4.2%
Cc1cnc2c(c1SCC(=O)NCc1ccccc1Cl)c(=O)n(C)c(=O)n2C | nt | nt | nt | -1.0%
CC1(c2ccccc2)CC(C)(C)N(C(=O)c2ccccc2Cl)c2ccccc21 (stereo unspecified) | nt | nt | nt | 0.0%
COC(=O)c1ccc(N2C(=O)CC(N3CCC(O)(c4ccc(Br)cc4)CC3)C2=O)cc1 (stereo unspecified) | nt | -54.9% | -11.4% | 44.7µM*
COc1ccc(NC(=O)C2CCN(S(=O)(=O)c3ccc(C)cc3)CC2)cc1OC | -10.9% | -1.0% | 5.22µM* | -2.7%
